According to publication PMC5540273 (PLoS ONE, 2017):

Key:
Conditions in all cases: concentration: 1 μM, replicates: in singlicate; n = 1
[1] = tested on: CAMK2G
[2] = tested on: CAMK4
[3] = tested on: CAMKK1
[4] = tested on: CAMKK2
[5] = tested on: CASK
[6] = tested on: T1, CDC2L1
T1 construct: gene CDK11B

[7] = tested on: CDC2L2
[8] = tested on: T2, CDC2L5
T2 construct: gene CDK13

[9] = tested on: T3, CDK11
T3 construct: gene CDK19

[10] = tested on: CDK2
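Further: KINOMEscan kinase panel screen.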

Compound: O=C(Nc1ccc2c(c1)OCO2)NC1CCN(c2ccnc(NCc3ccc(F)cc3)n2)CC1 [GSK1379859]
- %Inh [1]: 22%
- %Inh [2]: 0%
- %Inh [3]: 0%
- %Inh [4]: 25%
- %Inh [5]: 0%
- %Inh [6]: 0%
- %Inh [7]: 6%
- %Inh [8]: 0%
- %Inh [9]: 53%
- %Inh [10]: 0%

Compound: COc1cc2ncn(-c3cc(OCc4ccncc4Br)c(C(N)=O)s3)c2cc1OC [GW854278]
- %Inh [1]: 11%
- %Inh [2]: 0%
- %Inh [3]: 15%
- %Inh [4]: 17%
- %Inh [5]: 34%
- %Inh [6]: 5%
- %Inh [7]: 10%
- %Inh [8]: 5%
- %Inh [9]: 11%
- %Inh [10]: 1%

Compound: Cc1cccc(-c2cc(-c3c[nH]nc3-c3ccccn3)ccn2)c1 [GW679395]
- %Inh [1]: 21%
- %Inh [2]: 0%
- %Inh [3]: 9%
- %Inh [4]: 7%
- %Inh [5]: 24%
- %Inh [6]: 0%
- %Inh [7]: 0%
- %Inh [8]: 0%
- %Inh [9]: 9%
- %Inh [10]: 0%

Compound: CN1C(=O)C(Nc2ccccc2)=C(c2ccccc2)C1=O [SB-300079]
- %Inh [1]: 0%
- %Inh [2]: 0%
- %Inh [3]: 0%
- %Inh [4]: 0%
- %Inh [5]: 0%
- %Inh [6]: 0%
- %Inh [7]: 0%
- %Inh [8]: 0%
- %Inh [9]: 0%
- %Inh [10]: 0%

Compound: O=C1NC(=O)C(c2ccccc2)=C1Nc1cccc(O)c1 [SB-390534]
- %Inh [1]: 13%
- %Inh [2]: 0%
- %Inh [3]: 0%
- %Inh [4]: 0%
- %Inh [5]: 1%
- %Inh [6]: 0%
- %Inh [7]: 0%
- %Inh [8]: 1%
- %Inh [9]: 0%
- %Inh [10]: 2%

Compound: Cc1cccc(-c2nc(Nc3ccc4c(cnn4C)c3)c3ccccc3n2)n1 [GW876731]
- %Inh [1]: 0%
- %Inh [2]: 0%
- %Inh [3]: 2%
- %Inh [4]: 0%
- %Inh [5]: 0%
- %Inh [6]: 0%
- %Inh [7]: 6%
- %Inh [8]: 0%
- %Inh [9]: 10%
- %Inh [10]: 6%

Compound: COc1ccc(-c2cc3c(C)nc(N)nc3n([C@H]3CC[C@H](OCCO)CC3)c2=O)cn1
- %Inh [1]: 0%
- %Inh [2]: 5%
- %Inh [3]: 5%
- %Inh [4]: 0%
- %Inh [5]: 0%
- %Inh [6]: 11%
- %Inh [7]: 0%
- %Inh [8]: 0%
- %Inh [9]: 34%
- %Inh [10]: 0%

Compound: COc1ccc(Nc2nccc(N3CCC(NS(=O)(=O)c4ccc(NC(C)=O)cc4)C3)n2)cc1 (centres unmarked) [GSK1379729]
- %Inh [1]: 9%
- %Inh [2]: 4%
- %Inh [3]: 12%
- %Inh [4]: 5%
- %Inh [5]: 0%
- %Inh [6]: 0%
- %Inh [7]: 17%
- %Inh [8]: 0%
- %Inh [9]: 11%
- %Inh [10]: 2%

Compound: COC(=O)c1c(-c2ccccc2)c2cc(Br)ccc2c(=O)n1Cc1ccc(S(C)(=O)=O)cc1
- %Inh [1]: 21%
- %Inh [2]: 0%
- %Inh [3]: 10%
- %Inh [4]: 30%
- %Inh [5]: 0%
- %Inh [6]: 11%
- %Inh [7]: 0%
- %Inh [8]: 14%
- %Inh [9]: 24%
- %Inh [10]: 6%

Compound: CN1C(=O)C(Nc2cc(Cl)c(O)c(Cl)c2)=C(c2ccc(Cl)cc2)C1=O [SB-404321]
- %Inh [1]: 0%
- %Inh [2]: 0%
- %Inh [3]: 0%
- %Inh [4]: 0%
- %Inh [5]: 14%
- %Inh [6]: 0%
- %Inh [7]: 0%
- %Inh [8]: 0%
- %Inh [9]: 9%
- %Inh [10]: 0%

Compound: Cc1nnc(-c2ccc(C)c(-c3ccc(C(=O)O)cc3)c2)o1 [GW608005]
- %Inh [1]: 3%
- %Inh [2]: 0%
- %Inh [3]: 7%
- %Inh [4]: 0%
- %Inh [5]: 1%
- %Inh [6]: 0%
- %Inh [7]: 0%
- %Inh [8]: 0%
- %Inh [9]: 0%
- %Inh [10]: 0%

Compound: Cc1ccccc1COc1cc(-n2cnc3cc(Cl)ccc32)sc1C(N)=O [GW813349]
- %Inh [1]: 0%
- %Inh [2]: 0%
- %Inh [3]: 0%
- %Inh [4]: 0%
- %Inh [5]: 17%
- %Inh [6]: 0%
- %Inh [7]: 0%
- %Inh [8]: 0%
- %Inh [9]: 23%
- %Inh [10]: 0%

Compound: COc1cc(Nc2nccc(N3CCC(NC(=O)C(C)c4ccc(Cl)cc4)C3)n2)cc(OC)c1OC (centres unmarked) [GSK1379757]
- %Inh [1]: 21%
- %Inh [2]: 0%
- %Inh [3]: 0%
- %Inh [4]: 1%
- %Inh [5]: 0%
- %Inh [6]: 0%
- %Inh [7]: 13%
- %Inh [8]: 0%
- %Inh [9]: 3%
- %Inh [10]: 0%

Compound: COc1cc(Nc2ccnc3ccc(C(F)(F)F)cc23)cc(OC)c1OC [GW577382]
- %Inh [1]: 12%
- %Inh [2]: 10%
- %Inh [3]: 15%
- %Inh [4]: 0%
- %Inh [5]: 25%
- %Inh [6]: 0%
- %Inh [7]: 17%
- %Inh [8]: 0%
- %Inh [9]: 19%
- %Inh [10]: 4%

Compound: CCC(=O)c1c(-c2ccccc2)c2cc(Cl)ccc2c(=O)n1Cc1ccc(C(=O)O)cc1
- %Inh [1]: 0%
- %Inh [2]: 0%
- %Inh [3]: 0%
- %Inh [4]: 0%
- %Inh [5]: 0%
- %Inh [6]: 0%
- %Inh [7]: 0%
- %Inh [8]: 0%
- %Inh [9]: 0%
- %Inh [10]: 0%

Compound: CCc1ccc(-c2ccc3c(c2)-c2nn(C)cc2S(=O)(=O)N3C)cc1
- %Inh [1]: 4%
- %Inh [2]: 0%
- %Inh [3]: 22%
- %Inh [4]: 9%
- %Inh [5]: 14%
- %Inh [6]: 0%
- %Inh [7]: 0%
- %Inh [8]: 16%
- %Inh [9]: 8%
- %Inh [10]: 0%

Compound: Nc1nc(-c2ccccc2F)c(-c2ccnc3ccccc23)s1 [GW560459]
- %Inh [1]: 10%
- %Inh [2]: 0%
- %Inh [3]: 10%
- %Inh [4]: 4%
- %Inh [5]: 0%
- %Inh [6]: 0%
- %Inh [7]: 8%
- %Inh [8]: 0%
- %Inh [9]: 0%
- %Inh [10]: 0%
